Hits are enriched below; roughly 2% of the tested compounds scored in any of these assays.
CHT inh: inhibitors of human choline transporter CHT | 310,000 compounds, 0.86% hits | B-score at 10 µM | AID 488975 | Q9GZV3 | CHT-expressing cells, membrane potential dye, choline response; hits give low values;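 active means B-score over 3 SD under the library average, and starting fluorescence ratio not unusually high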;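 further: choline stimulus applied at its EC90 after an EC20 pre-addition; B-score computed on integrated fluorescence ratio after choline addition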
Target sequence (Q9GZV3 whole entry, looked up): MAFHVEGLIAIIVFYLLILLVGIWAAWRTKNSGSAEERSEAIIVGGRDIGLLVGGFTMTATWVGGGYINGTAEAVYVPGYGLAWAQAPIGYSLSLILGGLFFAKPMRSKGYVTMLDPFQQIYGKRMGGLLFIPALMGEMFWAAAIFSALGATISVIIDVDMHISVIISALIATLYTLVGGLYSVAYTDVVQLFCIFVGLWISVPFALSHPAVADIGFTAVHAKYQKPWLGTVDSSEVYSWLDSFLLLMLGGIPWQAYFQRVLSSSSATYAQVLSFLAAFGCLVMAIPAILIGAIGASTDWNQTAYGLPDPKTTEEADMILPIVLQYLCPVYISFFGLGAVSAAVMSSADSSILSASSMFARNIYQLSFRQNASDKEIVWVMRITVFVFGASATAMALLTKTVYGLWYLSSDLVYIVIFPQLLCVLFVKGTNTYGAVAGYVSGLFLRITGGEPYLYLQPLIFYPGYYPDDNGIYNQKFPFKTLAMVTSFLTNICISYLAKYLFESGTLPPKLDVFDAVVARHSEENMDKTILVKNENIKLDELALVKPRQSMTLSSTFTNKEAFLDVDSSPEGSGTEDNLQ
H9c2 TAG inh: reduces triacylglycerol accumulation in H9c2 cells; Nile Red lipid (TAG) fluorescence; cells loaded with 200 µM oleic acid; inhibition, % at 12.5 µM; 230,000 compounds, 0.66% hits;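 active means pattern-corrected inhibition of lipid staining of at least 50% with the nuclear-stain viability signal not falling by more than 50%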;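 further: 0% = DMSO wells and 100% = triacsin C control wells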
Kir21 block: Kir2.1 (mouse) channel inhibition; P35561; HEK293-Kir2.1, FluxOR thallium flux fluorescence; hits give low values; B-score at 10 µM; 310,000 compounds, 0.85% hits; AID 1672;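 active means fluorescence ratio B-score at or below minus 3 SD of library scores, with starting-brightness B-score within 2 SD, cut at about -4.2 in these data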;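 further: channel flux triggered by added potassium and thallium sulfate stimulus; B-score of peak minus minimum fluorescence over baseline after thallium stimulus; more negative B-score means stronger Kir2.1 block with less thallium influx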
CHT allo act: allosteric activators of human choline transporter CHT | Q9GZV3 | CHT-expressing cells, membrane potential dye, choline EC20; hits give high values; LV-AA mutant CHT in HEK293 cells | B-score at 10 µM | 310,000 compounds, 0.49% hits | AID 488977;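 active means initial fluorescence not abnormally high and integrated response B-score, plate-corrected, over 3 SD above library mean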
CHT block conf: confirmation of human choline transporter CHT inhibitors | shares compounds with CHT inh | CHT-expressing cells, choline membrane potential dye; LV-to-AA substituted CHT, HEK293 cells | CHT activity remaining % of control (hits give low values), % at 10 µM | 2,400 compounds, 70% hits;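 active means choline transporter activity left, mean of duplicates at 10 µM, below buffer-only control mean minus 3 SD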;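 further: depolarization triggered by choline at its EC90 following an EC20 pre-addition; 0% = hemicholinium-3 full block and 100% = buffer-only control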
HEK293 CHT ctr: CHT inhibitor counter-screen hit in parental HEK293 cells | shares compounds with CHT inh | membrane potential dye, choline response; active = decrease or increase beyond buffer ±3SD | membrane potential ratio readout (active if shifted either direction beyond buffer ±3SD; no single direction) at 10 µM | 2,400 compounds, 4% hits;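 further: parental cells lack the transporter so any hit is non-specific; ratio is peak minus trough fluorescence over baseline after EC90 choline challenge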
* = called active by the depositor.

Results for CN(C)Cc1ccccc1Sc1ccccc1Br ?
CHT inh: inactive; Kir21 block: -0.4; CHT allo act: inactive

What do the screens show for `COc1ccc(C2=NOC(C(=O)Nc3cccnc3Cl)C2)cc1` (configuration not stated)?
CHT inh: inactive; Kir21 block: 1.3; CHT allo act: inactive

What do the screens show for `CN(C)S(=O)(=O)c1ccc(N2CCCC2)c(C(=O)NC2CCCCC2)c1`?
CHT inh: inactive; H9c2 TAG inh: -7; Kir21 block: 1.1; CHT allo act: inactive

How did Cc1ccc(NC(=O)C2CCCN2S(=O)(=O)c2ccc3c(c2)n(C)c(=O)c(=O)n3C)c(C)c1 (configuration not stated) do in these assays?
CHT inh: inactive; H9c2 TAG inh: -6; Kir21 block: 1.4; CHT allo act: inactive

What do the screens show for `O=C1[C@@H]2C(c3ccccc3Cl)=NO[C@@H]2C(=O)N1Cc1ccccc1`?
CHT inh: inactive; H9c2 TAG inh: -21; Kir21 block: 0.2; CHT allo act: inactive

What do the screens show for `CCCc1cc(C(=O)NNC(=S)NCc2ccccc2)cs1`?
CHT inh: -8.2*; Kir21 block: 0.69; CHT allo act: inactive; CHT block conf: 54%*; HEK293 CHT ctr: inactive

How did COc1ccc(S(=O)(=O)NC(CCSC)C(=O)NC2CCCCC2)cc1 (configuration not stated) do in these assays?
CHT inh: inactive; H9c2 TAG inh: 1; Kir21 block: 0.4; CHT allo act: inactive

How did Cc1ccc(S(=O)(=O)N2CCC(C(=O)C3C(=O)CC(C)(C)CC3=O)CC2)cc1 do in these assays?
CHT inh: -6.4*; H9c2 TAG inh: -2; Kir21 block: -0.81; CHT allo act: inactive; CHT block conf: inactive; HEK293 CHT ctr: inactive

How did Cc1cccn2c(=O)c3cc(C(=O)NC4CCCCCC4)sc3nc12 do in these assays?
CHT inh: inactive; Kir21 block: -0.46; CHT allo act: inactive

Results for COC(=O)c1cc(C(=O)OC)cc(N2C(=O)CC(NNC(=O)c3ccc(C)cc3)C2=O)c1 (configuration not stated) ?
CHT inh: -5.4*; Kir21 block: -1.8; CHT allo act: inactive; CHT block conf: inactive; HEK293 CHT ctr: inactive

How did O=C(CN1CCOCC1)N1CCN(S(=O)(=O)c2ccccc2)C1c1ccccc1 (configuration not stated) do in these assays?
CHT inh: -6.9*; Kir21 block: -0.47; CHT allo act: inactive; CHT block conf: inactive; HEK293 CHT ctr: -9.8*

What do the screens show for `O=C(NN1C(=O)/C(=C/c2ccc(O)c([N+](=O)[O-])c2)SC1=S)c1ccccc1Cl`?
CHT inh: -5.4*; H9c2 TAG inh: 3; Kir21 block: 1.1; CHT allo act: inactive; CHT block conf: inactive; HEK293 CHT ctr: inactive

What do the screens show for `Nn1c(-c2ccccc2)nc2cc(Cl)ccc2c1=O`?
CHT inh: -7.2*; Kir21 block: 0.59; CHT allo act: inactive; CHT block conf: inactive; HEK293 CHT ctr: inactive

What do the screens show for `COc1ccc(-n2cc(-c3ccc(C)cc3)[n+]3c2SCC3)cc1`?
CHT inh: inactive; Kir21 block: -1.4; CHT allo act: inactive

What do the screens show for `C=CC[C@H](CC(=O)N(CCO)Cc1ccccc1)C(=O)N[C@H](COC(=O)[C@H](CC=C)CC(=O)OC(C)(C)C)Cc1ccccc1`?
H9c2 TAG inh: 22

How did Cc1cc(C)c(S(=O)(=O)Nc2ccccc2C(=O)N2CCOCC2)c(C)c1 do in these assays?
CHT inh: inactive; H9c2 TAG inh: 4; Kir21 block: -0.28; CHT allo act: inactive

How did CCN1/C(=C2/SC(=S)NC2=O)Sc2ccccc21 do in these assays?
CHT inh: inactive; H9c2 TAG inh: 5; Kir21 block: 1.6; CHT allo act: inactive

What do the screens show for `COc1ccc(-c2cc(C(=O)NCCCN3CCOCC3)c3cc(C(C)C)ccc3n2)cc1`?
CHT inh: -7.4*; Kir21 block: 0.28; CHT allo act: inactive; CHT block conf: 50%*; HEK293 CHT ctr: inactive

How did CCn1c(=N)n(CC(O)COc2cccc(C)c2)c2ccccc21 (configuration not stated) do in these assays?
CHT inh: inactive; H9c2 TAG inh: 22; Kir21 block: 1.9; CHT allo act: inactive

Results for Nc1nc(Cl)nc2c1ncn2[C@@H]1O[C@H](CO)[C@@H](O)[C@H]1O ?
CHT inh: -5.8*; H9c2 TAG inh: 16; Kir21 block: -0.77; CHT allo act: inactive; CHT block conf: 39%*; HEK293 CHT ctr: inactive

What do the screens show for `O=C(CSc1ccccn1)N1CCN(c2ncc(C(F)(F)F)cc2Cl)CC1`?
CHT inh: -5.3*; H9c2 TAG inh: -9; Kir21 block: 3; CHT allo act: inactive; CHT block conf: inactive; HEK293 CHT ctr: inactive

How did O=C(c1ccccc1)c1ccc(Cn2cc(-c3ccccc3)nn2)cc1 do in these assays?
CHT inh: inactive; H9c2 TAG inh: -35; Kir21 block: -0.19; CHT allo act: inactive

What do the screens show for `CC1OC(O[C@H]2CC[C@]3(C)C4C=C[C@]56OC[C@@]7(CC[C@@H](C)[C@H](C)C75)[C@H](O)C[C@@]6(C)[C@]4(C)CC[C@H]3C2(C)C)C(OC2OC(CO)C(O)C(O)C2OC2OCC(O)C(O)C2O)C(O)C1O` (some centres not stated)?
Kir21 block: -11

What do the screens show for `CCn1c(=O)c([N+](=O)[O-])c(NCCCn2ccnc2)c2ccccc21`?
CHT inh: inactive; H9c2 TAG inh: 5; Kir21 block: -1.4; CHT allo act: inactive

Results for CN1CCN(C2=Cc3ccccc3Sc3cc(F)c(Cl)cc32)CC1 ?
CHT inh: inactive; H9c2 TAG inh: 1; Kir21 block: -1.7; CHT allo act: inactive

Results for Cc1ccc(-n2nnnc2-c2ccccc2)cc1 ?
CHT inh: inactive; H9c2 TAG inh: 12; Kir21 block: 0.1; CHT allo act: inactive

Results for O=C(c1ccc(CN2CCc3ccccc3C2)cc1)N1CCN(c2ccc(F)cc2)CC1 ?
CHT inh: -5*; H9c2 TAG inh: -12; Kir21 block: -0.06; CHT allo act: inactive; CHT block conf: inactive; HEK293 CHT ctr: inactive

Results for Cc1ccc(S(=O)(=O)N2[C@@H](c3ccc(F)cc3)C(C(=O)O)=CC[C@H]2c2ccc(C(C)C)cc2)cc1 ?
CHT inh: -6.3*; H9c2 TAG inh: -2; CHT allo act: inactive; CHT block conf: 65%*; HEK293 CHT ctr: inactive

What do the screens show for `N#C/C(=N/Nc1ccc(OC(F)(F)F)cc1)C(N)=S`?
CHT inh: -11*; H9c2 TAG inh: -2; Kir21 block: -1.4; CHT allo act: inactive; CHT block conf: 30%*; HEK293 CHT ctr: inactive

What do the screens show for `O=C(NCc1ccco1)c1cccc2c(-c3ccc(F)c(F)c3)coc12`?
H9c2 TAG inh: -38

High-throughput results as filed in PubChem BioAssay.
